Source: PubChem BioAssay (several laboratories)
A selection: hits, their analogues and other compounds. The true share with any hit is near 1.2%.
UGM FP inh: blocks M. tuberculosis UGM enzyme; P9WIQ1; purified UGM, fluorescence polarization probe displacement; inhibition, % at 10 µM; 0.06% of 320,000 active; in the data active = inhibition above about 10%, passing the limit was not always enough
Target sequence (P9WIQ1 whole entry, looked up): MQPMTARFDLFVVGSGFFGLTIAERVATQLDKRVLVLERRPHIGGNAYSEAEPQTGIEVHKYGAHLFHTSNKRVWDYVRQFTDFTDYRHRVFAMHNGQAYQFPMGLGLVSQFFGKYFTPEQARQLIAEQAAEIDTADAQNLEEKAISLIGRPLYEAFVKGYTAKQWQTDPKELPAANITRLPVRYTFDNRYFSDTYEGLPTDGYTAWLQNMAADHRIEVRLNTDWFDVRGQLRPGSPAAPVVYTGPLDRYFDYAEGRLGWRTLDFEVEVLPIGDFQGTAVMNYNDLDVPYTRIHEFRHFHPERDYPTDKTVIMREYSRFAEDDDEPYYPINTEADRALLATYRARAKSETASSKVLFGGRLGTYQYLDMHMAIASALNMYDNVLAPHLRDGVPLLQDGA
FadD28 FP inh: inhibitors of Mycobacterium tuberculosis FadD28 bisubstrate binding; FadD28 bisubstrate probe binding, fluorescence polarization; inhibition, % at 12.5 µM; 0.22% of 360,000 active; in the data active = inhibition above about 8.5%, passing the limit was not always enough
SSB-PriA inh: K. pneumoniae PriA-SSBct interaction inhibition | AID 1272365 | 0.6% of 430,000 active | inhibition, % at 33 µM | AlphaScreen SSBct-PriA binding, biotinylated peptide; in the data active = inhibition mostly above about 37%, no sharp cut-off; inactive = mostly below about 20%;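 note: plate controls were negative control peptide for no effect and reference peptide for full effect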
Rv3671c inh: inhibits the M. tuberculosis serine protease Rv3671c. P9WHR9. inhibition, % at 5.96 µM. 0.048% of 320,000 active. AID 2606; in the data active = inhibition above about 38%;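 note: extracellular domain of Rv3671c used as enzyme; 0% = enzyme with DMSO and 100% = no enzyme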
PrPC surface inh: reduces human prion protein on the cell surface; P04156; cell surface PrPC, TR-FRET read-out; inhibition, % at 13.8 µM; 0.43% of 370,000 active; AID 720596; in the data active = inhibition above about 24%; note: 0% = median of the test wells and 100% = reference compound wells
PrP UTR inh: inhibition of PrP 5' UTR reporter expression | cell-based PrP 5' UTR mRNA reporter, plate reader | inhibition, % (no concentration beside the values) | AID 488862 | 0.35% of 340,000 active; in the data active = inhibition above about 52%; note: 0 = median of the neutral control wells
PrPC TRFRET cf: cell surface PrPC inhibition, TR-FRET confirmation; inhibition, % at 13.8 µM; 65% of 1,500 active; shares compounds with PrPC surface inh; AID 743200; cell surface PrPC level; in the data active = inhibition above about 25%
LD9 cytotox: LD9 cell cytotoxicity, PrPc inhibitor counter-screen. inhibition, % at 13.8 µM. LD9 cells cytotoxicity, luminescence viability. shares compounds with PrPC surface inh. 29% of 1,500 active; in the data active = inhibition above about 9.5%
Numbers without * were called inactive; x = no result shown.

SMILES	UGM FP inh	FadD28 FP inh	SSB-PriA inh	Rv3671c inh	PrPC surface inh	PrP UTR inh	PrPC TRFRET cf	LD9 cytotox
Cc1nc(-n2cccc2)sc1C(=O)NCC#CCOc1ccccc1C(N)=O	x	x	10	x	x	x	x	x
O=C(O)c1cc(-c2ccc(Br)s2)nc2ccccc12	4	-10	-9	x	33*	-16	53*	-7
Cn1c2ccccc2c2cc(/C=N/NC(=O)c3ccccc3F)ccc21	2	-1	x	-8	47*	-21	14	0
CCOc1cc(C(=S)N2CCCC2)ccc1OCc1ccccc1	1	-2	6	-8	27*	16	7	-5
O=C(NCC1CCN(c2cnccn2)CC1)c1ccc(Br)o1	x	x	-11	x	x	x	x	x
COc1ccc(C(=O)Nc2ccc(-c3cn4ccsc4n3)cc2)cc1S(=O)(=O)N1CCOCC1	-1	0	-5	-13	77*	0	51*	-3
Cc1cc(SCC(=O)O)nc(SCC(=O)O)n1	x	x	-7	x	x	x	x	x
CN(C1CCCCC1)S(=O)(=O)c1ccc(C(=O)Nc2nc(-c3ccccn3)cs2)cc1	x	x	14	x	x	x	x	x
O=C(NCCn1nc(-c2ccsc2)cc1C1CC1)c1ccc(F)cc1Cl	x	x	-2	x	x	x	x	x
CCc1cccc(NC(=O)NCc2nccc(N3CCOCC3)n2)c1	x	x	-5	x	x	x	x	x
Cc1nc2c(c(=O)n1CC(=O)NCc1ccccc1Br)CCN(Cc1ccccc1)C2	x	x	-9	x	x	x	x	x
Cc1nc(Nc2nc(CSc3nc4ccccc4[nH]3)cc(=O)[nH]2)nc2ccccc12	-1	-1	10	-49	34*	4	46*	20*
CN1CCc2c(sc3c2C(=O)NC(c2cccs2)N3)C1 (centres undefined)	2	1	-6	-15	-1	-20	x	x
Cc1cc2cc(CNC(=O)c3ccc(S(=O)(=O)N4CCCCC4)cc3)ccc2n1C	1	2	-7	6	39*	-3	21	-8
CCCN(c1ccc(OCC)cc1)S(=O)(=O)c1ccc2c(c1)NC(=O)CO2	-4	-3	-4	7	55*	10	56*	-2
COc1cccc(C(=O)NCc2ccc3c(c2)cc(C)n3C)c1	2	0	15	-4	46*	-29	49*	0
O=C(/C=C/c1cccs1)Nc1nc2c(F)cc(F)cc2s1	x	x	-15	x	x	x	x	x
COc1ccc(NC(=O)c2cccc(-c3ccc(O)cc3)c2)cn1	6	-7	8	-17	33*	-27	14	5
C/C(N)=C(/C#N)C(=O)CSc1nc2ccccc2c(=O)n1Cc1ccc(C)cc1	-1	-5	2	-42	27*	-6	7	-2
O=C(Nc1ccc(F)cc1)Nc1cc(OCC(F)(F)F)cc(OCC(F)(F)F)c1	0	-1	-20	-73	44*	-4	44*	27*
Cc1ccccc1-c1n[nH]c(=S)o1	0	1	2	-2	63*	-12	72*	-3
O=C(Nc1nc(-c2ccccn2)cs1)c1ccc(C(=O)c2ccccc2)cc1	x	x	32	x	x	x	x	x
CC(C)C(=O)NC(c1ccc(Cl)cc1Cl)c1ccc2cccnc2c1O (centres undefined)	0	0	26	2	30*	46	25*	9.8*
CCOC(=O)N1CCN(S(=O)(=O)c2ccc(C(=O)Nc3c(C(N)=O)oc4ccccc34)cc2)CC1	x	x	-16	x	x	x	x	x
O=C(CCCn1nc(-c2ccco2)ccc1=O)Nc1nccs1	x	x	-5	x	x	x	x	x
SMILES	UGM FP inh	FadD28 FP inh	SSB-PriA inh	Rv3671c inh	PrPC surface inh	PrP UTR inh	PrPC TRFRET cf	LD9 cytotox
Cn1c(=NC(=O)c2ccc(Cl)s2)sc2cc([N+](=O)[O-])ccc21	x	x	-16	x	x	x	x	x
COC(=O)c1cccc(Nc2c3c(nc4ccccc24)CCC3)c1	x	x	12	x	29*	-28	30*	12*
c1ccc2c(c1)c1ccccc1n2CCOCCOCCn1c2ccccc2c2ccccc21	x	x	-10	x	x	x	x	x
COc1cncc(O[C@H]2CCN(C(=O)COc3cccc(C)c3)C2)n1	x	x	-2	x	x	x	x	x
Cc1ccc2nc3c(c(Nc4cccc(O)c4)c2c1)CCC3	-1	-5	12	-1	25*	-18	16	16*
CCCn1c(=O)c2ccccc2n2c(SCC(=O)C(C#N)=C(C)N)nnc12	x	x	9	x	x	x	x	x
